What was measured:
Test in all cases: log2 ratio of Biotin-Ahx-Ub-VS probe labelling (fragment/DMSO); higher = less target engagement (more negative = stronger competition), active = hit call of the paper (q ≤ 0.05, log2 ratio ≤ -1)
Settings in all cases: compound concentration: 200 uM; treatment time: 3 h
[1] = target: USP34 (UniProt Q70CQ2)
How it was run: (§1)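 Labelled DUBs from HEK293T lysate were NeutrAvidin-enriched, digested with LysC and trypsin, and run by diaPASEF LC-MS/MS. Before that, each 495 µg sample in Tris/CHAPS/IGEPAL buffer with protease inhibitors was treated in triplicate with fragment at 200 µM or vehicle for 3 h, then with Biotin-Ahx-Ub-VS at 0.5 µM final for 1 h. Values are average log2 ratios of fragment over vehicle by unpaired t-test, based on global-median-normalised Spectronaut label-free quantities from proteins with ≥2 unique peptides.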

[2] = target: T1, USP36 (UniProt Q9P275)
T1 sequence (whole entry): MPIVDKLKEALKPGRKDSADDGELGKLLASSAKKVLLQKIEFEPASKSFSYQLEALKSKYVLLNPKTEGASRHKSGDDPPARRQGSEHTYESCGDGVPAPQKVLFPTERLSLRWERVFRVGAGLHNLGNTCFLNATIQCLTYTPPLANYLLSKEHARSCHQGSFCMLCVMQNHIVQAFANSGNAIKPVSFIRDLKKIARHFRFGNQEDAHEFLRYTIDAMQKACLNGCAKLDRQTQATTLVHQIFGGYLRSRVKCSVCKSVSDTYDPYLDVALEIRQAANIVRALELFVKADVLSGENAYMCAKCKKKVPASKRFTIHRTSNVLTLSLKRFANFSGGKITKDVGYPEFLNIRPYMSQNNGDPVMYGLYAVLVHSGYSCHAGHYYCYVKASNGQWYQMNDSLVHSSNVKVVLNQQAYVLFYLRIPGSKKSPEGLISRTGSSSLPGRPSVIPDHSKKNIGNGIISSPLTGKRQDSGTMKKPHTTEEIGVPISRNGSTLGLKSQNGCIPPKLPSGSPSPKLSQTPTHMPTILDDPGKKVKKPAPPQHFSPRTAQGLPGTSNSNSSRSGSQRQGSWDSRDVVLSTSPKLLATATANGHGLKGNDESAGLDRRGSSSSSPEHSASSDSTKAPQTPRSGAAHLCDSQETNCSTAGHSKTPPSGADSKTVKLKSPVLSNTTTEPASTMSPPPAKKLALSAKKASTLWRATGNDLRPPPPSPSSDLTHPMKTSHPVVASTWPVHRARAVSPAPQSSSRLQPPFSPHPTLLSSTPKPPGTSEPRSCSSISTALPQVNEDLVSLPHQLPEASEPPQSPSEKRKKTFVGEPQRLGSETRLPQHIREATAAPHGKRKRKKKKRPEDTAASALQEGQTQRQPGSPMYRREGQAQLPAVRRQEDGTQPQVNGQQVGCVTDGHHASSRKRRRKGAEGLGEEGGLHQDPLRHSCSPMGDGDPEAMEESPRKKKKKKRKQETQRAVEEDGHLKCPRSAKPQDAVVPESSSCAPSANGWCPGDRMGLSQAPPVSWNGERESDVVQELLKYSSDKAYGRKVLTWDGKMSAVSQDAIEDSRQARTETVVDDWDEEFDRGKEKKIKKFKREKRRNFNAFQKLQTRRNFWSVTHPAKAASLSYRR
How it was run: as §1

[3] = target: T2, USP38 (UniProt Q8NB14)
T2 sequence (whole entry): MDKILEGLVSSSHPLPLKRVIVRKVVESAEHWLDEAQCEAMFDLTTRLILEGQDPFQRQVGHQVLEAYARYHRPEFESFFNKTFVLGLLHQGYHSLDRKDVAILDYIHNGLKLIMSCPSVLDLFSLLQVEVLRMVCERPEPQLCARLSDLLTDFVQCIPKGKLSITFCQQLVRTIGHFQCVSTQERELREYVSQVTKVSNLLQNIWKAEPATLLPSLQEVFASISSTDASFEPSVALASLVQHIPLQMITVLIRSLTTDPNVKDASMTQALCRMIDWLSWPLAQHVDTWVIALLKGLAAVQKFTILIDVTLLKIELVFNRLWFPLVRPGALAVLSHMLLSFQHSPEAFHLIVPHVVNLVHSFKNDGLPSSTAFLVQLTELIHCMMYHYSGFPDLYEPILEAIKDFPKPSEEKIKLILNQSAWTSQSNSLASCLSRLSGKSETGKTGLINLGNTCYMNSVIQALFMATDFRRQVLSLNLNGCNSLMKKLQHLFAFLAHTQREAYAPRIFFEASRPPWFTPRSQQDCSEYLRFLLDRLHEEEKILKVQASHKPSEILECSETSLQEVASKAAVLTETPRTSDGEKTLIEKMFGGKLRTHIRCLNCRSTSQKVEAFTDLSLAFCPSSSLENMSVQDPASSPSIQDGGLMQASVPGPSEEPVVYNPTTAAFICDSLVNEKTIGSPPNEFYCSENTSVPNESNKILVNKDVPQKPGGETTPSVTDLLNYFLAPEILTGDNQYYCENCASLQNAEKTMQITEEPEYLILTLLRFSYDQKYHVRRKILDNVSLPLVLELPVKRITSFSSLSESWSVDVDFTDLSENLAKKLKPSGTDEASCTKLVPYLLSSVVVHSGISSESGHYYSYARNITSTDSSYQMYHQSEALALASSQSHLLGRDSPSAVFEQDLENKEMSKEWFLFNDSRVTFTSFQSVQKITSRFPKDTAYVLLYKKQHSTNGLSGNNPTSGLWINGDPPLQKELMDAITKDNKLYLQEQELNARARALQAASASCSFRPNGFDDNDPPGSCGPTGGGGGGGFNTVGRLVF
How it was run: as §1

[4] = target: T3, USP39 (UniProt Q53GS9)
T3 sequence (whole entry): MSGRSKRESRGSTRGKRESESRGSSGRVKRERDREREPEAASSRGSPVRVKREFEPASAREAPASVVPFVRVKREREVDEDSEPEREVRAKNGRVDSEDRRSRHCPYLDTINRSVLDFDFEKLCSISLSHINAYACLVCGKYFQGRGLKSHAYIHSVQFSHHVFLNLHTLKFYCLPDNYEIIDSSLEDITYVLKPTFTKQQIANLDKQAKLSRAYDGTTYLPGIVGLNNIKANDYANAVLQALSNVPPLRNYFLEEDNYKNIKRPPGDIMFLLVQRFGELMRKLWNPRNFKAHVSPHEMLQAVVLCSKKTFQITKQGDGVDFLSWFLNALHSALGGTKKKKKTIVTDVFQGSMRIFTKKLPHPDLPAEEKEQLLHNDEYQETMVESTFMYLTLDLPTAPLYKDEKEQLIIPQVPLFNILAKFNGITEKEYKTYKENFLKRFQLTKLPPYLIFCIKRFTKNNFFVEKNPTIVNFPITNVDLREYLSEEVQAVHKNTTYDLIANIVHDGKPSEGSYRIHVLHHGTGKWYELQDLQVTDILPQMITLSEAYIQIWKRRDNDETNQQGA
How it was run: as §1

[5] = target: T4, USP4 (UniProt Q13107)
T4 sequence (whole entry): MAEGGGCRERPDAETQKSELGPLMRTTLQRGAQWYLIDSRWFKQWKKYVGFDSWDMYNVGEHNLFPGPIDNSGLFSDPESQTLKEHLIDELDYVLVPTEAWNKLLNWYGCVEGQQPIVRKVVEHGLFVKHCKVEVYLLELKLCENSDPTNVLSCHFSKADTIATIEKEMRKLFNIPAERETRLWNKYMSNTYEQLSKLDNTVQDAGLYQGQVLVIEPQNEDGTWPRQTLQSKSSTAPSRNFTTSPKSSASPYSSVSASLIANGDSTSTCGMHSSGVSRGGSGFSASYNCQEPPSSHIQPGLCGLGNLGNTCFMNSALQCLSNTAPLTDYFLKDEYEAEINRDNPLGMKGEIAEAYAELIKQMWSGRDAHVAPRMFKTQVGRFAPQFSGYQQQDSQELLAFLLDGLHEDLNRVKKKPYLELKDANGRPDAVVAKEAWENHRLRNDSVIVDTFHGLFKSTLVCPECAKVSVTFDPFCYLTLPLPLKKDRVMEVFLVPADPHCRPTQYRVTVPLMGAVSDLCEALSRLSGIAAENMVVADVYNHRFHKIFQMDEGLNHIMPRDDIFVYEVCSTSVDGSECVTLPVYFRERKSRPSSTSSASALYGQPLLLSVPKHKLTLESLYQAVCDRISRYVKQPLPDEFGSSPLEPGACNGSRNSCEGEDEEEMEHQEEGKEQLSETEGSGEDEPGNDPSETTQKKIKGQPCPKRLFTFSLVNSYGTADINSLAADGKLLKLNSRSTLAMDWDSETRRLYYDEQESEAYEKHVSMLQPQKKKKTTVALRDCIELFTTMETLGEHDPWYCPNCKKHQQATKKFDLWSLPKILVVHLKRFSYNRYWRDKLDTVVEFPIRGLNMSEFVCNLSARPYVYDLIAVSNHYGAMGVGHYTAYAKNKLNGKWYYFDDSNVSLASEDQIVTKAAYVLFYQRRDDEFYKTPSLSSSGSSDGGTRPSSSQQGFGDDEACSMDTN
How it was run: as §1

Measured: log2 ratio of Biotin-Ahx-Ub-VS probe labelling

Chain of USP34 (Q70CQ2 whole entry, the tested form may be a part): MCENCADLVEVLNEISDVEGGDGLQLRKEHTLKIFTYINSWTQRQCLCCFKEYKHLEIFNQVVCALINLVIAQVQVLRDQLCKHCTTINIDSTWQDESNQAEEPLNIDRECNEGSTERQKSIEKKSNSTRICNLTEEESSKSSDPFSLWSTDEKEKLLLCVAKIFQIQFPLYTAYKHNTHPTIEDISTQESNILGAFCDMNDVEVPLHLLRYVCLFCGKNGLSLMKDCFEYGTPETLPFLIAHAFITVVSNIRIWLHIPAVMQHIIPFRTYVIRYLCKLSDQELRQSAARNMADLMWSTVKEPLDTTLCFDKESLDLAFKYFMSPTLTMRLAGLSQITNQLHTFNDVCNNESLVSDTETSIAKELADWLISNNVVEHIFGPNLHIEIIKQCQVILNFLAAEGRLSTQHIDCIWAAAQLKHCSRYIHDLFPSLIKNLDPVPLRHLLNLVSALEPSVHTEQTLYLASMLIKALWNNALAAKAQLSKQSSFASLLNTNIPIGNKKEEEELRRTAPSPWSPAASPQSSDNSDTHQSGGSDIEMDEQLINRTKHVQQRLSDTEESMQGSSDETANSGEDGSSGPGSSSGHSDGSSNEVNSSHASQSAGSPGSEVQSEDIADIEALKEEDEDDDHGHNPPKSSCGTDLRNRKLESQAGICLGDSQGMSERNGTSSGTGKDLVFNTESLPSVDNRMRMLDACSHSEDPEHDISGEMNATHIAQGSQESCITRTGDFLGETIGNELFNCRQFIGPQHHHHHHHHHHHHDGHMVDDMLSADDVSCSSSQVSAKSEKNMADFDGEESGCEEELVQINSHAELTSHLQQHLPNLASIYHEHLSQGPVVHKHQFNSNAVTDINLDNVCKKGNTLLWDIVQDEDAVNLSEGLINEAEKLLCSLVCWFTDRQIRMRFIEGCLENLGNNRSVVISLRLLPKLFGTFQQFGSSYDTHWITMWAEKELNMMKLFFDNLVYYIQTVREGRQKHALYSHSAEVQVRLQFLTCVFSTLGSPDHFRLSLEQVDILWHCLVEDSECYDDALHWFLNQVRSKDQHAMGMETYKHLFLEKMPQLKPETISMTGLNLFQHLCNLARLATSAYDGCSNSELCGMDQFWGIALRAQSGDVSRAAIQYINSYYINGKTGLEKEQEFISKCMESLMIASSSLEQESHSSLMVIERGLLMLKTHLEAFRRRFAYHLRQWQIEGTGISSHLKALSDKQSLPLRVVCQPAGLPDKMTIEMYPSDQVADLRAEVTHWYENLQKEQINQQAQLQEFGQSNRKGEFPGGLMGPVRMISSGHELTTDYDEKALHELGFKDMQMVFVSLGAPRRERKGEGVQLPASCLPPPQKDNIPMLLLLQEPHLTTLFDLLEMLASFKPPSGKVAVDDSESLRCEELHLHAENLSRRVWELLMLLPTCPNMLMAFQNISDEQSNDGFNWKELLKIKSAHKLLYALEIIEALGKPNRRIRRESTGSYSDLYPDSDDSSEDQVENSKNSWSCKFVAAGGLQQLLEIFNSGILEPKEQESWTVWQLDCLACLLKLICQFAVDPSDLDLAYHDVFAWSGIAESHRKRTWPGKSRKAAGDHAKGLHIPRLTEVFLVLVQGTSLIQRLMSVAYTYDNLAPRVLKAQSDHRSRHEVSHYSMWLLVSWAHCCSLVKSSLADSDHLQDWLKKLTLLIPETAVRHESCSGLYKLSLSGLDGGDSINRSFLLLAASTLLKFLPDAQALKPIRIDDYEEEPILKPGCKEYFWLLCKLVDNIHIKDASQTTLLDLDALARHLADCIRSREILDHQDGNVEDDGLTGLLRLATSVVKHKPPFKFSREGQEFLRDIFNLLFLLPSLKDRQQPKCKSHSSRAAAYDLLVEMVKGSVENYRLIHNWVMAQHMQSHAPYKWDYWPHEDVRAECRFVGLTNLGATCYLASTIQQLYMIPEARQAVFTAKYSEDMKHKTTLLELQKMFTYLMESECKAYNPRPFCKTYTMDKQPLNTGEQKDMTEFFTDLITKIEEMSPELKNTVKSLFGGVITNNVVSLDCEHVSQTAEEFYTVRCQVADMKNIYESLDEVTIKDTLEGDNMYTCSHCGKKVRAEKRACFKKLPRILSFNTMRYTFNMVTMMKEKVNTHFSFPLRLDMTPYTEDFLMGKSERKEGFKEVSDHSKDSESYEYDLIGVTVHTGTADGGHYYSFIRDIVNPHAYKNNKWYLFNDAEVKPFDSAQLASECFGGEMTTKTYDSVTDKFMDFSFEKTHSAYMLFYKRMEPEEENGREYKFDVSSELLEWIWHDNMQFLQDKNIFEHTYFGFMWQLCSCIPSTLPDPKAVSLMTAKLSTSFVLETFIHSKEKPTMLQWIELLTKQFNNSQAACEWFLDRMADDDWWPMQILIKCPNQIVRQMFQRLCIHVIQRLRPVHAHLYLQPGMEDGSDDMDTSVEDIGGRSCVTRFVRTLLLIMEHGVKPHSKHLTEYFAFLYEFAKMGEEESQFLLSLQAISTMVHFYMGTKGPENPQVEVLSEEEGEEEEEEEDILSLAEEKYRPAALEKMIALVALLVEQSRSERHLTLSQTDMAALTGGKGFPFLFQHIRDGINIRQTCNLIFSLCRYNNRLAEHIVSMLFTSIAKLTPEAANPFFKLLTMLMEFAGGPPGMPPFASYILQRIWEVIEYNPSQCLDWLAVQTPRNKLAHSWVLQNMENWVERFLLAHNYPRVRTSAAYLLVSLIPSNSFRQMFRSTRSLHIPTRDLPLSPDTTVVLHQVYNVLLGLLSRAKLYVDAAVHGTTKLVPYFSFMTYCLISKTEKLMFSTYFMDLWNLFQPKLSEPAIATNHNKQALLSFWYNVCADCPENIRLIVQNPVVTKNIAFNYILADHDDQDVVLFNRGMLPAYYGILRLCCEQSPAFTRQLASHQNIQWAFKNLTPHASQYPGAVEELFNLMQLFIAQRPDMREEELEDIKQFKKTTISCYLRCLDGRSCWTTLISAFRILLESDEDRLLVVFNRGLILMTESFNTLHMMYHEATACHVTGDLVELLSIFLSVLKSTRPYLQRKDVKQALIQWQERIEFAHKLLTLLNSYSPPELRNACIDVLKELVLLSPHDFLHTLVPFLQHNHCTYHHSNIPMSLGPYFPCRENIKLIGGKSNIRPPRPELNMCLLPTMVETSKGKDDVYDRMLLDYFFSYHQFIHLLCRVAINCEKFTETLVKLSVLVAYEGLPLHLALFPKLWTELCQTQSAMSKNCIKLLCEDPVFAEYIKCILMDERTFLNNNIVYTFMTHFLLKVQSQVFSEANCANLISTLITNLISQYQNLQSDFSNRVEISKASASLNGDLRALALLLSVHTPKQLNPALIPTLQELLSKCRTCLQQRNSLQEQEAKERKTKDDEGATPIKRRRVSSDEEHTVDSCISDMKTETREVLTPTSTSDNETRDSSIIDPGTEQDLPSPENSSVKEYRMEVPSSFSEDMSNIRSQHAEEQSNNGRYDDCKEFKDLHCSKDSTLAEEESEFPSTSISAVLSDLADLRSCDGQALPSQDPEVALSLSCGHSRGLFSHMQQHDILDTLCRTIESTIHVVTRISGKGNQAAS

COc1ccc(-c2csc(NC(=O)CCl)n2)cc1
inactive: [1] -0.405 | [2] -0.137 | [3] -0.188 | [4] 0.0959 | [5] -0.299

Reference: the supplement of paper PMC11732987, “Enantioselective OTUD7B fragment discovery through chemoproteomics screening and high-throughput optimisation” (Communications Chemistry, 2025)
